Assay results from PubChem BioAssay (EPA / NIEHS).
Inconclusive results are not listed. Active and inactive are the calls of the source. Rule for the calls, unless noted: active = hit-call score of the fitted dose curve at least 0.9, where 1 is the maximum; inactive = score below 0.9.

Assays:
[1] = target: human Retinoid X Receptor beta (RXRb), RXRB (gene 6257) (UniProt P28702); assay: ATG_RXRb_TRANS: Attagene TRANS-FACTORIAL HepG2 Assay for human Retinoid X Receptor beta (RXRb) (AID 2283013; active = hit-call score of the fitted dose curve at least 0.9, where 1 is the maximum)
human Retinoid X Receptor beta (RXRb), RXRB (gene 6257), sequence (P28702 whole entry, looked up, the tested form may be a part): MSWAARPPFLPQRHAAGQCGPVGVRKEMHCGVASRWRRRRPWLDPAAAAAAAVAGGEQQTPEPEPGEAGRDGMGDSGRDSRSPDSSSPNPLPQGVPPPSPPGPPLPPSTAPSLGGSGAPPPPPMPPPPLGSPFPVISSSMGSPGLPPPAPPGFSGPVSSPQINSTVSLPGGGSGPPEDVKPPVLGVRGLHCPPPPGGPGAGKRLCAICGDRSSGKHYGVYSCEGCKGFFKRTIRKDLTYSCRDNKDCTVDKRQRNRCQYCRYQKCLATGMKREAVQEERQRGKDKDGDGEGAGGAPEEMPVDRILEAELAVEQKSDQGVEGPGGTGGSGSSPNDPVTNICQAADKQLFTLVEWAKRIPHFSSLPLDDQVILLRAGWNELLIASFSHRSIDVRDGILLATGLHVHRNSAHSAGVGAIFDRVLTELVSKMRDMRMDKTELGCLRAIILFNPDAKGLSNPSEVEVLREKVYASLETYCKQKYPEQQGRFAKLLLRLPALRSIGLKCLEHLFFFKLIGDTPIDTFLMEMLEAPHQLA
Outline: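 HepG2 cells were transiently transfected with multiplexed GAL4-UAS reporters and a chimeric RXRb-Gal4 construct, then exposed for 24 h. Reporter mRNA was quantified by RT-PCR, FAM labeling, HpaI digestion and capillary electrophoresis; gain of signal was scored against DMSO.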

[2] = target: human Thyroid Receptor alpha (THRa1), THRA (gene 7067) (UniProt P10827); assay: ATG_THRa1_TRANS: Attagene TRANS-FACTORIAL HepG2 Assay for human Thyroid Receptor alpha (THRa1) (AID 2283014; active = hit-call score of the fitted dose curve at least 0.9, where 1 is the maximum)
human Thyroid Receptor alpha (THRa1), THRA (gene 7067), sequence (P10827 whole entry, looked up, the tested form may be a part): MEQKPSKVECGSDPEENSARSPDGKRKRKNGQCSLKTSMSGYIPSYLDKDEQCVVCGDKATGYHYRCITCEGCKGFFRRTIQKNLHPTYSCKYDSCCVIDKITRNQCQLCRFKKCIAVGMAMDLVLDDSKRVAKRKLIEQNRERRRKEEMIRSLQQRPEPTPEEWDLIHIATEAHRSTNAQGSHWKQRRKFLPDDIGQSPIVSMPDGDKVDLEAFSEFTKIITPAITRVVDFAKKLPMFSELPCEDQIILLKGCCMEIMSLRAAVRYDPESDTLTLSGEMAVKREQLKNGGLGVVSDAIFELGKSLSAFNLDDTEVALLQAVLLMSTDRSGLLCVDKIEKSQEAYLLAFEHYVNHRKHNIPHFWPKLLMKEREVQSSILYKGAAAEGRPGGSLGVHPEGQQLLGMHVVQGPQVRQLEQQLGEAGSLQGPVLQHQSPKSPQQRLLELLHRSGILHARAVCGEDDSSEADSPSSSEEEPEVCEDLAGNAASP
Outline: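 Reporter transcript induction, read by capillary electrophoresis of 6-FAM-labelled RT-PCR products, reflects activity of a transfected THRa1-Gal4 fusion in HepG2 liver cells. Cells were dosed for 24 h; activity was fitted in the positive direction against DMSO.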

[3] = read-out: E-selectin (Homo sapiens) (UniProt P16581); assay: BSK_3C_Eselectin: BioMAP Diversity Plus: 3C Assay for Eselectin Biomarker Activity (AID 2283015); settings: primary human endothelial cells (HUVEC); actives raise or lower the signal
Outline: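 ELISA read-out of E-selectin on endothelial monolayers after 24 h chemical treatment. Human umbilical vein primary cells served as the system, with DMSO defining baseline activity for bidirectional fitting.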

[4] = read-out: Interleukin-1 alpha (IL1a), IL1A (gene 3552); assay: BSK_BE3C_IL1a: BioMAP Diversity Plus: BE3C Assay for Interleukin-1 alpha (IL1a) Biomarker Activity (AID 2283016); settings: primary human bronchial epithelial cells; actives raise or lower the signal
Outline: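 Human primary bronchial epithelial cells, 24 h chemical exposure; IL-1a quantified by ELISA, fitted bidirectionally against DMSO. Cytotoxicity assessed in parallel by SRB total-protein staining at the time of measurement.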

[5] = read-out: Monocyte Chemoattractant Protein-1 (MCP1), CCL2 (gene 6347); assay: BSK_3C_MCP1: BioMAP Diversity Plus: 3C Assay for Monocyte Chemoattractant Protein-1 (MCP1) Biomarker Activity (AID 2283017); settings: primary human endothelial cells (HUVEC); actives raise or lower the signal
Outline: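 ELISA read-out of MCP-1 from human umbilical vein endothelial cell cultures harvested 24 h post-dosing. Gain or loss of signal was fitted relative to DMSO.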

[6] = read-out: Monocyte Chemoattractant Protein-1 (MCP1), CCL2 (gene 6347); assay: BSK_4H_MCP1: BioMAP Diversity Plus: 4H Assay for Monocyte Chemoattractant Protein-1 (MCP1) Biomarker Activity (AID 2283018); settings: primary human endothelial cells (HUVEC); actives raise or lower the signal
Outline: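 Human umbilical vein endothelial cells (4H system) exposed to chemicals for 24 h in 96-well format. MCP-1 measured by ELISA; bidirectional fitting against DMSO, with SRB total-protein staining in parallel cultures for cytotoxicity.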

[7] = read-out: Human Leukocyte Antigen - DR isotype (HLADR), HLA-DRA (gene 3122); assay: BSK_3C_HLADR: BioMAP Diversity Plus: 3C Assay for Human Leukocyte Antigen - DR isotype (HLADR) Biomarker Activity (AID 2283019); settings: primary human endothelial cells (HUVEC); actives raise or lower the signal
Outline: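 ELISA readout of surface HLA-DR on human umbilical vein endothelium, taken 24 h after chemical treatment. Gain- and loss-of-signal were both fitted relative to DMSO.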

[8] = read-out: Interleukin-8 (IL8), CXCL8 (gene 3576); assay: BSK_3C_IL8: BioMAP Diversity Plus: 3C Assay for Interleukin-8 (IL8) Biomarker Activity (AID 2283020); settings: primary human endothelial cells (HUVEC); actives raise or lower the signal
Outline: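 Primary human umbilical vein endothelial cells were dosed for 24 h. IL-8 was quantified by ELISA and fitted bidirectionally against DMSO. Cytotoxicity was assessed in parallel cultures by SRB staining at 560 nm.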

[9] = read-out: Monokine induced gamma interferon (MIG), CXCL9 (gene 4283); assay: BSK_3C_MIG: BioMAP Diversity Plus: 3C Assay for Monokine induced gamma interferon (MIG) Biomarker Activity (AID 2283021); settings: primary human endothelial cells (HUVEC); actives raise or lower the signal;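 for AC50: MIG protein level measured by immunoassay in the treated endothelial cultures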
Outline: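 HUVEC primary endothelial cultures dosed with chemical; MIG quantified by ELISA at 24 h. Data fitted bidirectionally against DMSO control, with parallel SRB total-protein staining for cytotoxicity.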

[10] = target: Retinoic acid receptor RXR-alpha (Homo sapiens) (UniProt P19793); assay: ATG_RXRa_TRANS: Attagene TRANS-FACTORIAL HepG2 Assay for human Retinoid X Receptor alpha (RXRa) (AID 2283012; active = hit-call score of the fitted dose curve at least 0.9, where 1 is the maximum)
Retinoic acid receptor RXR-alpha (Homo sapiens), sequence (P19793 whole entry, looked up, the tested form may be a part): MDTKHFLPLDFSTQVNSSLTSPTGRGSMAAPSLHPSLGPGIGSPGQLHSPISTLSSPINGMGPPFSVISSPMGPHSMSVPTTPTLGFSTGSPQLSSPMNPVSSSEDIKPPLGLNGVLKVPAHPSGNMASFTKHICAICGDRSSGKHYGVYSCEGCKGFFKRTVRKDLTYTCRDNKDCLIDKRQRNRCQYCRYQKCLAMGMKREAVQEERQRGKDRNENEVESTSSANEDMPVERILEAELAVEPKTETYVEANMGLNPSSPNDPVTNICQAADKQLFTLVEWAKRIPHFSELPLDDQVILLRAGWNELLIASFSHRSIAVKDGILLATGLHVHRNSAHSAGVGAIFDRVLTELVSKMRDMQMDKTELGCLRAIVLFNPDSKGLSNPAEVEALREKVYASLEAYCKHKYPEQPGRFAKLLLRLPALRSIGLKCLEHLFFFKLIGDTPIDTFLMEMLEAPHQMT
Outline: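 HepG2 cells transiently transfected with GAL4-UAS reporter units and chimeric RXRa-Gal4 protein, treated 24 h. Reporter mRNA measured by RT-PCR, fluorescent labelling, HpaI digestion and capillary electrophoresis. Induction fitted against DMSO.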

Measured: AC50

E-selectin (Homo sapiens), sequence (P16581 whole entry, looked up): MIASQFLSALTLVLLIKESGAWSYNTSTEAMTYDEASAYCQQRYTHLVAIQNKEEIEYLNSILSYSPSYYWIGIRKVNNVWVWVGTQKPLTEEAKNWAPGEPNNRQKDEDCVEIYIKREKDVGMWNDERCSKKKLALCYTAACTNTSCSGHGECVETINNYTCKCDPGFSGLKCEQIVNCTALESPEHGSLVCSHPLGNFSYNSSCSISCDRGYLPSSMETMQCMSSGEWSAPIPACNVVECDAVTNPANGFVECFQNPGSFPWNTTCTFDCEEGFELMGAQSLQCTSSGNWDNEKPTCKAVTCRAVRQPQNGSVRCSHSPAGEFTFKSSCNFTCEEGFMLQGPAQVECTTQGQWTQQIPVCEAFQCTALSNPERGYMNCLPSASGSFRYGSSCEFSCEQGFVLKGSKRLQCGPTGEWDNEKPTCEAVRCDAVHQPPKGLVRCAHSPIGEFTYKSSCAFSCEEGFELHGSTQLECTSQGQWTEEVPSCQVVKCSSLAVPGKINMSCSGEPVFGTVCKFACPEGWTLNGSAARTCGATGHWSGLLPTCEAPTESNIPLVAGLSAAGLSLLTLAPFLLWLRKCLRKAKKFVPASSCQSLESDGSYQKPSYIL

CCCCCCCCCCCCBr
inactive: [1]

CC(=Cc1ccccc1)[N+](=O)[O-]
active: [1] 17.3 µM

CNC(=O)N(C)c1nc2ccccc2s1
inactive: [1] | [2]

O=[N+]([O-])c1cc([As](=O)(O)O)ccc1O
inactive: [1] | [2]

CCOP(=O)(OCC)SCCSCC
inactive: [1] | [2] | [3] | [4] | [5] | [6] | [7] | [8] | [9]

OC[C@@H](O)[C@H]1O[C@@H]2O[C@H](C(Cl)(Cl)Cl)O[C@@H]2[C@H]1O
inactive: [1]

C#CCO
inactive: [1] | [2]

O=S(=O)(c1ccc(Cl)cc1)c1cc(Cl)c(Cl)cc1Cl
inactive: [10] | [3] | [4] | [9]
active: [5] 20 µM | [7] 5.27 µM | [8] 3.97 µM

Nc1nc(=S)[nH][nH]1
active: [1] 164 µM

N#CCCC(Br)(C#N)CBr (centres undefined)
active: [3] 10.6 µM | [4] 20 µM | [5] 7.55 µM | [7] 3.16 µM | [8] 8.39 µM | [9] 12.7 µM
inactive: [10]

Clc1cccc(Cl)c1
inactive: [1] | [2] | [3] | [4] | [5] | [7] | [8] | [9]

CCCCCCCCCCCCCl
active: [1] 65.2 µM
inactive: [2]

ClCCN1CCOCC1
inactive: [1]

CCOP(=S)(OCC)SCSc1cc(Cl)ccc1Cl
active: [1] 25.5 µM
inactive: [2]

BrCCCCBr
inactive: [1] | [2]

O=C(NC(=O)c1c(F)cccc1F)Nc1ccc(Cl)cc1
inactive: [1] | [2]

O=C(Cl)OCCOCCOC(=O)Cl
inactive: [1] | [2]

C=CC(Cl)CCl (centres undefined)
inactive: [10] | [3] | [5] | [7] | [8] | [9]
active: [4] 0.14 µM

CCCCC(CC)COC(=O)Cl (centres undefined)
inactive: [1]

CC1CC(=O)O1 (centres undefined)
inactive: [1]

CCCCN(CCCC)C(=S)[S-].CCCCN(CCCC)C(=S)[S-].[Ni+2]
inactive: [1] | [2] | [3] | [4] | [5] | [6] | [7] | [8] | [9]

COC(F)(C(F)(F)C(F)(F)F)C(F)(C(F)(F)F)C(F)(F)F (centres undefined)
inactive: [1] | [2]

c1ccc2sc(SNC3CCCCC3)nc2c1
inactive: [1] | [2] | [3] | [4] | [5] | [8] | [9]
active: [7] 29.3 µM

O=C=Nc1ccc(Cl)cc1
inactive: [1] | [2]

CC1(C)[C@H](/C=C2\CCSC2=O)[C@@H]1C(=O)OCc1coc(Cc2ccccc2)c1
inactive: [1]

CN(C)CCN(C)C
inactive: [1] | [2]

N#Cc1ccccc1N
inactive: [2]

CCN(CC)C(=O)C(Cl)=C(C)OP(=O)(OC)OC
inactive: [2] | [3] | [4] | [5] | [7] | [8] | [9]

Oc1c(Cl)cc(Cl)cc1Cl
inactive: [2] | [3] | [4] | [5] | [6] | [7] | [8] | [9]

COC(=O)Nc1cccc(OC(=O)Nc2cccc(C)c2)c1
inactive: [2]

O=C(CCl)Nc1ccccc1
inactive: [2]

CC(C)(COCC1CO1)COCC1CO1 (centres undefined)
inactive: [2] | [3] | [4] | [5] | [8] | [9]
active: [7] 20 µM

CNC(=O)CSP(=O)(OC)OC
inactive: [2]

CCOP(=S)(OCC)SCS(=O)(=O)C(C)(C)C
inactive: [1] | [3] | [4] | [5] | [7] | [8] | [9]

CCC[CH2][Sn]([Cl])([Cl])[CH2]CCC
inactive: [2]

C=C(C)[C@@H]1CC=C(C=O)CC1
inactive: [2]

C=CCOC(N)=O
inactive: [2]

O=C(Nc1ccc(Br)cc1)c1cc(Br)cc(Br)c1O
inactive: [2]

Cc1cc(Cl)ccc1OC(C)C(=O)O (centres undefined)
inactive: [2] | [3] | [4] | [5] | [7] | [8] | [9]

C[C@]12CC[C@@H](O)C[C@@H]1CC[C@@H]1[C@@H]2CC[C@]2(C)C(=O)CC[C@@H]12
inactive: [1] | [3] | [4] | [5] | [7] | [8] | [9]

CCOC(=O)c1ccccc1S(=O)(=O)NC(=O)Nc1nc(Cl)cc(OC)n1
inactive: [2]

Nc1nc(N)nc(Cl)n1
inactive: [2]

CCCCOC(=O)COC(=O)c1ccccc1C(=O)OCCCC
inactive: [2] | [3] | [4] | [5] | [7] | [8] | [9]

Clc1cccc(Cl)c1Cl
inactive: [1] | [3] | [4] | [5] | [7] | [8] | [9]

O=C(CCl)NCO
inactive: [2] | [3] | [4] | [5] | [7] | [8] | [9]

CCOc1ccc(N)cc1
inactive: [2]

OCCCCO
inactive: [3] | [4] | [5] | [7] | [8] | [9]

CCOP(=O)(OCC)OC(=CCl)c1ccc(Cl)cc1Cl
active: [3] 29.2 µM | [5] 35.4 µM | [6] 20 µM | [7] 32.7 µM | [8] 3.97 µM
inactive: [4] | [9]

CC(C)(c1ccccc1)c1cc(-n2nc3ccccc3n2)c(O)c(C(C)(C)c2ccccc2)c1
inactive: [2]

CCCCCCCCCCCCc1cccc(S(=O)(=O)O)c1
active: [1] 30 µM | [4] 27.2 µM
inactive: [3] | [5] | [6] | [7] | [8] | [9]

N#Cc1cccnc1
inactive: [2] | [3] | [4] | [5] | [7] | [8] | [9]

COc1ccc(N)cc1
inactive: [2]

Cc1ccc(CCl)cc1
inactive: [2]

CN(C1CCCCC1)C1CCCCC1
inactive: [2]

CCOC(=O)C(SP(=S)(OC)OC)c1ccccc1 (centres undefined)
active: [1] 32.2 µM | [5] 3.97 µM | [6] 3.97 µM | [7] 31.8 µM
inactive: [3] | [4] | [8] | [9]

Cc1cccc(OP(=O)(Oc2cccc(C)c2)Oc2cccc(C)c2)c1
active: [4] 0.78 µM
inactive: [3] | [5] | [6] | [7] | [8] | [9]

O=C(Cc1ccccc1)OCCc1ccccc1
inactive: [1] | [3] | [4] | [5] | [6] | [7] | [8] | [9]

CC(C)N(C(=O)CCl)c1ccccc1
active: [3] 20 µM | [4] 35.1 µM | [5] 20 µM | [7] 7.36 µM | [9] 33.3 µM
inactive: [2] | [8]

C=CC(=O)NC(C)(C)CC(C)=O
inactive: [2]

O=C(NC(=O)c1c(F)cccc1F)Nc1cc(Cl)c(Oc2ncc(C(F)(F)F)cc2Cl)c(Cl)c1
inactive: [2]

Brc1ccc(Br)cc1
inactive: [2]

CC(C)=CC1C(C(=O)OCc2cccc(Oc3ccccc3)c2)C1(C)C (centres undefined)
active: [3] 2.62 µM | [6] 20 µM | [7] 20 µM
inactive: [1] | [4] | [5] | [8] | [9]

CC(C)[N+](=O)[O-]
inactive: [2]
